The results in this text go back to PubChem BioAssay (EPA / NIEHS).

Holding throughout (conditions): mRNA level, 48 h; actives raise or lower the signal
Read-out in assay [1]: Cytochrome P450 2C19 (Homo sapiens) (UniProt P33261)
The assay is described as follows: LTEA_HepaRG_CYP2C19: Life Technologies and Expression Analysis (LTEA) Assay for CYP2C19 using HepaRG (AID 2283482). The procedure, abridged: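 Transcript levels of CYP2C19 were quantified by qRT-PCR after HepaRG cells were treated for 48 hours with test chemicals up to 100 uM (eight half-log concentrations, 0.5% DMSO vehicle). Gain or loss of signal was fitted relative to DMSO.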

Read-out in assay [2]: CYP2C8 (gene 1558)
The experiment in a line: LTEA_HepaRG_CYP2C8: Life Technologies and Expression Analysis (LTEA) Assay for CYP2C8 using HepaRG (AID 2283483). The procedure, abridged:
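HepaRG (human liver line), 48 h chemical exposure, 8-pt half-log series from 100 uM, 0.5% DMSO vehicle. Readout: CYP2C8 transcript by qRT-PCR, housekeeping-normalized. Bidirectional fit vs DMSO baseline.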

Read-out in assay [3]: CYP2E1 (gene 1571)
The experiment in a line: LTEA_HepaRG_CYP2E1: Life Technologies and Expression Analysis (LTEA) Assay for CYP2E1 using HepaRG (AID 2283485). The procedure, abridged: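 Readout is qRT-PCR of CYP2E1 mRNA, normalized to three housekeeping genes and fitted bidirectionally against 0.5% DMSO. HepaRG cells were dosed 48 h at eight concentrations, highest 100 uM with half-log dilutions.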

Read-out in assay [4]: CYP4A11 (gene 1579)
The assay is described as follows: LTEA_HepaRG_CYP4A11: Life Technologies and Expression Analysis (LTEA) Assay for CYP4A11 using HepaRG (AID 2283486). The essentials: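 HepaRG, 48 h chem exposure, 8 conc (100 uM top, half-log), 0.5% DMSO vehicle; qRT-PCR readout, housekeeping-gene normalized; bidirectional curve fit vs DMSO baseline.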

Read-out in assay [5]: Cytochrome P450 3A4 (Homo sapiens) (UniProt P08684)
The assay is described as follows: LTEA_HepaRG_CYP3A4: Life Technologies and Expression Analysis (LTEA) Assay for CYP3A4 using HepaRG (AID 2283487). The essentials:
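Differentiated HepaRG cells, plated 48 h, then dosed 48 h in serum-free induction medium with 0.5% DMSO, 8 half-log concentrations up to 100 uM, duplicate. CYP3A4 mRNA by qRT-PCR, normalized to ACTB/GAPDH/POLR2A; bidirectional fit versus DMSO.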

Read-out in assay [6]: DNA damage-inducible transcript 3 (DDIT3), DDIT3 (gene 1649)
The assay is described as follows: LTEA_HepaRG_DDIT3: Life Technologies and Expression Analysis (LTEA) Assay for DNA damage-inducible transcript 3 (DDIT3) using HepaRG (AID 2283488). The essentials: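 Cells are human HepaRG liver cells treated for 48 h with eight half-log concentrations up to 100 uM in 0.5% DMSO. Transcript levels come from qRT-PCR normalized to three housekeeping genes, with activity fitted in both directions relative to vehicle.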

Read-out in assay [7]: Pro-epidermal growth factor (Homo sapiens) (UniProt P01133)
The experiment in a line: LTEA_HepaRG_EGF: Life Technologies and Expression Analysis (LTEA) Assay for Epidermal growth factor (EGF) using HepaRG (AID 2283489). The procedure, abridged:
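HepaRG, 48 h dosing, 100 uM top, half-log x8, 0.5% DMSO. Readout: TaqMan qRT-PCR (Fluidigm array), housekeeping-normalized. Gain or loss of signal fit vs DMSO.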

Read-out in assay [8]: Early growth response protein 1 (EGR1) transcription factor, EGR1 (gene 1958)
The experiment in a line: LTEA_HepaRG_EGR1: Life Technologies and Expression Analysis (LTEA) Assay for Early growth response protein 1 (EGR1) transcription factor using HepaRG (AID 2283490). The essentials: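 HepaRG, 48 h exposure, 8-pt half-log series from 100 uM, 0.5% DMSO vehicle; EGR1 transcript by TaqMan qRT-PCR (Fluidigm array), housekeeping-normalized; bidirectional fit relative to DMSO baseline.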

Read-out in assay [9]: Cytochrome P450 3A7 (Homo sapiens) (UniProt P24462)
The assay is described as follows: LTEA_HepaRG_CYP3A7: Life Technologies and Expression Analysis (LTEA) Assay for CYP3A7 using HepaRG (AID 2283492). The essentials: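 Human HepaRG liver cells, 48 h post-plating, switched to serum-free induction medium and exposed in duplicate for 48 h. Dosing: 100 uM top, half-log dilutions, 8 points, 0.5% DMSO vehicle. Read-out: CYP3A7 mRNA, gain or loss fitted against DMSO baseline.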

Read-out in assay [10]: CYP3A5 (gene 1577)
The assay is described as follows: LTEA_HepaRG_CYP3A5: Life Technologies and Expression Analysis (LTEA) Assay for CYP3A5 using HepaRG (AID 2283493). The essentials:
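Human HepaRG hepatic cells receive 48 h chemical treatment at eight concentrations (half-log steps from 100 uM) in 0.5% DMSO. Expression of CYP3A5 is quantified by Fluidigm qRT-PCR and normalized to three reference genes.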

Read-out in assay [11]: Fatty Acid-Binding Protein 1 (FABP1), FABP1 (gene 2168)
The experiment in a line: LTEA_HepaRG_FABP1: Life Technologies and Expression Analysis (LTEA) Assay for Fatty Acid-Binding Protein 1 (FABP1) using HepaRG (AID 2283494). The essentials:
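qRT-PCR readout of FABP1 transcript (normalized to three housekeeping genes) after 48 h chemical exposure of HepaRG cells; eight concentrations, half-log steps, max 100 uM, 0.5% DMSO vehicle; gain or loss fitted relative to DMSO baseline.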

Read-out in assay [12]: Cytochrome P450 4A22 (Homo sapiens) (UniProt Q5TCH4)
The experiment in a line: LTEA_HepaRG_CYP4A22: Life Technologies and Expression Analysis (LTEA) Assay for Cytochrome P450 4A22 (CYP4A22) using HepaRG (AID 2283495). The procedure, abridged: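 Readout is CYP4A22 transcript induction or loss, quantified by qRT-PCR and normalized to ACTB, GAPDH and POLR2A. Human HepaRG cells receive test chemicals for 48 h at eight half-log concentrations from 100 uM in 0.5% DMSO.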

Read-out in assay [13]: Cytochrome P450 7A1 (Homo sapiens) (UniProt P22680)
The assay is described as follows: LTEA_HepaRG_CYP7A1: Life Technologies and Expression Analysis (LTEA) Assay for Cytochrome P450 7A1 (CYP7A1) using HepaRG (AID 2283496). The procedure, abridged:
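HepaRG, 48 h exposure, 8-pt half-log series from 100 uM, 0.5% DMSO vehicle, duplicates. Readout: TaqMan qRT-PCR mRNA vs three housekeeping genes; bidirectional curve fit against DMSO baseline.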

Read-out in assay [14]: Glutamate-cysteine ligase catalytic (GCLC), GCLC (gene 2729)
The assay is described as follows: LTEA_HepaRG_GCLC: Life Technologies and Expression Analysis (LTEA) Assay for Glutamate-cysteine ligase catalytic (GCLC) using HepaRG (AID 2283498). The essentials: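 HepaRG, 48 h exposure, 8-pt half-log series from 100 uM, 0.5% DMSO vehicle; TaqMan qRT-PCR for GCLC mRNA, housekeeping-normalized; bidirectional curve fit vs DMSO baseline.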

Read-out in assay [15]: growth arrest and DNA damage 45 (GADD45G), GADD45G (gene 10912)
The assay is described as follows: LTEA_HepaRG_GADD45G: Life Technologies and Expression Analysis (LTEA) Assay for growth arrest and DNA damage 45 (GADD45G) using HepaRG (AID 2283499). The essentials: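 Gain or loss of GADD45G mRNA, quantified by TaqMan qRT-PCR against three housekeeping genes, is fitted in both directions relative to 0.5% DMSO. Human HepaRG cultures receive test chemical for 48 h at up to 100 uM.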

Read-out in assay [16]: Glutamate-cysteine ligase regulatory (GCLM), GCLM (gene 2730)
The experiment in a line: LTEA_HepaRG_GCLM: Life Technologies and Expression Analysis (LTEA) Assay for Glutamate-cysteine ligase regulatory (GCLM) using HepaRG (AID 2283500). The essentials: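 Endpoint is GCLM transcript level by qRT-PCR, normalized to three housekeeping genes, after 48 h chemical exposure of human HepaRG cells (0.5% DMSO vehicle, top 100 uM, half-log dilutions). Fitting was bidirectional relative to DMSO.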

Read-out in assay [17]: Glutathione S-transferase M3 (GSTM3), GSTM3 (gene 2947)
The experiment in a line: LTEA_HepaRG_GSTM3: Life Technologies and Expression Analysis (LTEA) Assay for Glutathione S-transferase M3 (GSTM3) using HepaRG (AID 2283501). The procedure, abridged: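 HepaRG, plated 48 h, then serum-free induction medium; test chemical 48 h, duplicate; 100 uM top, half-log x8, 0.5% DMSO. Read-out: GSTM3 mRNA (TaqMan qRT-PCR, Fluidigm array). Bidirectional fit vs DMSO.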

Read-out in assay [18]: Ezrin (EZR), EZR (gene 7430)
The assay is described as follows: LTEA_HepaRG_EZR: Life Technologies and Expression Analysis (LTEA) Assay for Ezrin (EZR) using HepaRG (AID 2283491). The essentials: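 EZR transcript levels came from Fluidigm qRT-PCR and were normalized to three housekeeping genes after 48 h chemical exposure of HepaRG cells. Dosing used an 8-point half-log series with a 100 uM top concentration in 0.5% DMSO, tested in duplicate; both directions were fitted versus vehicle.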

Read-out in assay [19]: CYP2C9 (gene 1559)
The experiment in a line: LTEA_HepaRG_CYP2C9: Life Technologies and Expression Analysis (LTEA) Assay for CYP2C9 using HepaRG (AID 2283484). The essentials:
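HepaRG, 48 h dosing, 8-pt half-log series, top 100 uM, 0.5% DMSO vehicle. Read-out: CYP2C9 transcript by TaqMan qRT-PCR, housekeeping-normalized (ACTB/GAPDH/POLR2A). Gain or loss fitted vs DMSO baseline.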

Active and inactive are the calls of the source. Rule for the calls: active = hit-call score of the fitted dose curve at least 0.9, where 1 is the maximum; inactive = score below 0.9.

Sequence of Cytochrome P450 2C19 (Homo sapiens) (P33261 whole entry, looked up): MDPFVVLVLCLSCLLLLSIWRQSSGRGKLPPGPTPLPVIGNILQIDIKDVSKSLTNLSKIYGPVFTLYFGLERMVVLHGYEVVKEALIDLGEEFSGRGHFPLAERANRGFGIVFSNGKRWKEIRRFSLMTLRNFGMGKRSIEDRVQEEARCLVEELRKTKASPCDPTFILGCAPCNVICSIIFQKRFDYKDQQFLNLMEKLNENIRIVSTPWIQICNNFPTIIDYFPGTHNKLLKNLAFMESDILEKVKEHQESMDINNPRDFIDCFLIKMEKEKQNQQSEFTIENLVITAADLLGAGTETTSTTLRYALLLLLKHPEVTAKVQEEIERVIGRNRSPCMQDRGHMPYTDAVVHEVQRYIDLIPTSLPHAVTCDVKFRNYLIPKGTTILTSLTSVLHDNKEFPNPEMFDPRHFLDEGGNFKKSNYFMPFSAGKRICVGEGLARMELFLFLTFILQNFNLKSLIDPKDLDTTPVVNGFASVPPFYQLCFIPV
Sequence of Cytochrome P450 3A4 (Homo sapiens) (P08684 whole entry, looked up): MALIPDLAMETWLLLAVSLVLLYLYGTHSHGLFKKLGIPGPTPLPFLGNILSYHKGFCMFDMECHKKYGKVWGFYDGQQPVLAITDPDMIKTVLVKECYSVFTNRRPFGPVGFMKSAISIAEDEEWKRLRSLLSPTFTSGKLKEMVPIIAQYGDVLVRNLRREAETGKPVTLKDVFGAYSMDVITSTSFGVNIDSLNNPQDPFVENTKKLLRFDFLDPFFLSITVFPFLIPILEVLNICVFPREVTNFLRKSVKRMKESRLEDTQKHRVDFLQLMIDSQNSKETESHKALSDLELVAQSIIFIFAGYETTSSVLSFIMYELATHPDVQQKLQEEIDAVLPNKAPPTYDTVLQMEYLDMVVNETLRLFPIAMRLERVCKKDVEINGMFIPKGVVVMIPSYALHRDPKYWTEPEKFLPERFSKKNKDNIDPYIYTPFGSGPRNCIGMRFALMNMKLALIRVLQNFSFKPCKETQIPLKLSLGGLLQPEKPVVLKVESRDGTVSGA
Sequence of Cytochrome P450 3A7 (Homo sapiens) (P24462 whole entry, looked up): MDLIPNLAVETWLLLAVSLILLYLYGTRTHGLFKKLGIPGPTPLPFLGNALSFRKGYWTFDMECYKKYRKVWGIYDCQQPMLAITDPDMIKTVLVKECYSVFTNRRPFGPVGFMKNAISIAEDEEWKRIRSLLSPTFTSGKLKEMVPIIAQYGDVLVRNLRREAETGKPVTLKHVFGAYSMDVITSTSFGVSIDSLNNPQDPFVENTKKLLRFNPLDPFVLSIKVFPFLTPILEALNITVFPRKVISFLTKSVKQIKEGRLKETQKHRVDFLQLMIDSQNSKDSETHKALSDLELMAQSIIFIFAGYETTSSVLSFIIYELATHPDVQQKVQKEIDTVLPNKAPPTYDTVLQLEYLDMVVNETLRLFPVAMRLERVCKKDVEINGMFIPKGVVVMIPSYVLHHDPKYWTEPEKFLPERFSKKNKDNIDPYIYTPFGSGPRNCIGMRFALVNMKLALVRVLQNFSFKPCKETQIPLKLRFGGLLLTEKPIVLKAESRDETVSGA

For `CCC(=NOC/C=C/Cl)C1=C(O)CC(C2CCOCC2)CC1=O` (stereo unspecified), the outcome in [1], in assay [2], in assay [3], in assay [4], in [5] and in assay [6] was inactive. For the same molecule, the result in assay [7], in [8], in assay [9], in assay [10], in assay [11] and in [12] was inactive. Further, the call in [13], in assay [14], in assay [15], in assay [16] and in [17] was inactive.
The AC50 is the concentration giving half of the maximal activity seen. As for `CCOP(=O)(NC(C)C)Oc1ccc(SC)c(C)c1` (stereo unspecified), the AC50 in assay [1] was 50 µM (active); in assay [3], 34.3 µM (active); in assay [4], 22.4 µM (active); in assay [11], 23.8 µM (active); in assay [12], 19.5 µM (active); in assay [13], 3.62 µM (active). Moreover, the result in assay [2], in [6], in [7], in assay [8], in [18] and in assay [9] was inactive. Besides, the molecule was called inactive in assay [10], in [14], in assay [15], in assay [16] and in [17].
Take `CNC(=O)Oc1cccc2c1OC(C)(C)O2`: the result in assay [1], in [2], in [19], in [3], in assay [4] and in assay [5] was inactive. Besides, the molecule was called inactive in assay [6], in assay [7], in assay [8], in assay [18], in assay [9] and in assay [10]. Also, the outcome in assay [11], in [12], in assay [13], in assay [14], in assay [15] and in [16] was inactive. Besides, the molecule was called inactive in assay [17].
Take `CCCCOC(=O)c1ccccc1C(=O)O`: the call in [2], in assay [19], in [3], in assay [4], in assay [5] and in [6] was inactive. Further, the call in assay [7], in assay [8], in assay [18], in [10], in assay [11] and in [12] was inactive. In addition, the molecule was called inactive in assay [13], in assay [14], in [15], in [16] and in [17]. Further, the AC50 in [9] is 12.7 µM (active).
